# Source: PubChem BioAssay
# A selection: hits, their analogues and other compounds. The true share with any hit is near 12%.
# G9a block = blocks human histone lysine methyltransferase G9a; actives 8.8% (n = 350,000); G9a H3K9 monomethylation, AlphaScreen, 2 h; Q96KQ7; Potency, µM (top dose mostly 102 µM), without a hit: at the highest dose activity, negative = inhibition, most hits filed as inhibitors; also: % is scaled to controls: 0 for no effect and ±100 for the full control effect; nearly all actives have a fitted effect of over 75% in size
# Target sequence (Q96KQ7 913-1193 limits assumed): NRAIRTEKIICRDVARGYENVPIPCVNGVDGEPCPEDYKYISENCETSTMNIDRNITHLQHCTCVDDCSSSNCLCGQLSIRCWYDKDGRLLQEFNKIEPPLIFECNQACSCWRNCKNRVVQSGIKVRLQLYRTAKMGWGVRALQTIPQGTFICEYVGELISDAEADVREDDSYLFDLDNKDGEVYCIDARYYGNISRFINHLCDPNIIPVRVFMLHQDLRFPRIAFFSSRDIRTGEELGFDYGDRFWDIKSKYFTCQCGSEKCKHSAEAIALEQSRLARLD
#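 Readings reflect AlphaScreen signal from monomethyl-H3K9 antibody detection. HMT at 20 nM; substrate b-H3K9 500 nM; cofactor SAM 20 uM; 2 h RT reaction; compounds tested as titrations in qHTS with 15 min preincubation.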
# Sfp inh = inhibitors of Bacillus subtilis Sfp phosphopantetheinyl transferase; AID 1490; Potency, µM, without a hit: largest response in the series, negative = inhibition, actives largely listed as inhibitors; actives 3.5% (n = 310,000); Biochemical Sfp PPTase activity, qHTS;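 also: the enzyme is Sfp with the accession as filed and its product quenches rhodamine fluorescence; 0% = enzyme reaction without inhibitor and -100% = no enzyme wells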
#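 Reaction rates are the 30-min fluorescence difference (ex 525, em 598 nm) in wells containing 15 nM Sfp, 5 uM rhodamine-CoA and 12.5 uM BHQ-2-YbbR at pH 7.6 with 10 mM MgCl2.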
# HP1b binding inh = HP1-beta chromodomain-methylated histone interaction inhibition. Potency, µM (doses to about 114 µM), inactives show at the top dose activity change, negative = inhibition, most hits filed as inhibitors. P83916. actives 0.56% (n = 390,000). AlphaScreen HP1-beta / biotin-H3K9me3 peptide binding; also: nearly all actives have a fitted effect of over 70% in size
# Target sequence (P83916 whole entry, looked up): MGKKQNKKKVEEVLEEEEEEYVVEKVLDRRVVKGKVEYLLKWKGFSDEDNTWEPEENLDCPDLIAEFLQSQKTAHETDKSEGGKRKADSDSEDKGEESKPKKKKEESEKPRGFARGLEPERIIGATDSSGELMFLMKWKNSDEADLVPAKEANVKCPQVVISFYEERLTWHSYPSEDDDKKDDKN
#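 Compound inhibition of the preformed complex between 50 nM HP1-beta and 50 nM biotinylated H3K9me3 peptide was read by AlphaScreen. Buffer was PBS pH 7.4 with 0.01% Tween-20. Incubations ran 30 min at room temperature, with 10 ug/mL donor/acceptor beads.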
# BAZ2B block = blocks human BAZ2B; Q9UIF8; AlphaScreen BAZ2B-H3K14Ac peptide displacement; Potency, µM (highest dose often 114 µM), without a hit: top-dose activity change, negative = inhibition, most hits filed as inhibitors; actives 4.4% (n = 360,000); AID 504333; also: % is scaled to controls: 0 for no effect and ±100 for the full control effect; nearly all actives have a fitted effect of over 60% in size
#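 AlphaScreen luminescence quantifies BAZ2B engagement of H3K14Ac peptide; the protein and biotinylated peptide are both at 50 nM final, buffer PBS pH 7.4 with 0.01% Tween-20, all steps at room temperature.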
# JMJD2A Tudor inh = JMJD2A Tudor domain (human) inhibition. O75164. AlphaScreen JMJD2A-Tudor / H3K4me3 peptide binding. Potency, µM (top dose mostly 114 µM), without a hit: at the top dose activity change, negative = inhibition, actives largely listed as inhibitors. actives 4.4% (n = 390,000). AID 504339; also: % is scaled to controls: 0 for no effect and ±100 for the full control effect; nearly all actives have a fitted effect of over 50% in size
# An asterisk follows results filed as active; u = inconclusive; x = no result shown; [ ] = remark or other dose. Calls follow the shape of the dose curve; as a rule, active = well fitted curve in the direction sought with a large enough effect; inconclusive = small, poorly fitted or top-dose-only effect, or another doubt; inactive = no such curve, though single readings can be large; an effect the other way counts as inactive or inconclusive. Potency is read from the fitted curve at half-maximal effect.
SMILES,G9a block,Sfp inh,HP1b binding inh,BAZ2B block,JMJD2A Tudor inh
O=C1Cc2ccccc2C(=O)N1CCc1ccccc1,32µM*,-4%,35%,4%,-22%
CN1CCN(c2ccc(NC(=O)c3ccc(-c4cccc([N+](=O)[O-])c4)o3)cc2)CC1,u,-17%,u,45µM*,u
CN(Cc1ccco1)c1nc(-c2ccoc2)nc2ccccc12,8%[0.501 µM],u,x,x,x
OCC1OC(n2cnc3c(=S)nc[nH]c32)C(O)C1O (configuration not stated),16µM*,3.5µM*,u,x,20µM*
O=C(NCC1CCCO1)c1cc(-c2ccncc2)nc2ccccc12 (configuration not stated),-17%,x,23%,11%,-1%
CCCC(=O)NC(c1ccc(N(C)C)cc1)c1ccc2cccnc2c1O (configuration not stated),4%[59 µM],18%,-17%,7%[0.457 µM],22µM*
Cc1cc(N2CCN(C)CC2)ccc1NC(=O)c1c2c(nc3ccccc13)CCN(Cc1ccccc1)C2,35µM*,5%,-14%,u,u
O=C1COc2ccc(C(=O)COc3ccc(Cl)cc3Br)cc2N1,-11%,x,31%,4%,-6%
CCC(C(=O)Nc1cccc(Cl)c1C)n1nc(C)c2sc3ccccc3c2c1=O (configuration not stated),-8%[59 µM],x,19%,-8%,-18%
CC(Sc1ncnc2sc(-c3ccccc3)cc12)C(N)=O (configuration not stated),x,-14%,26%,79µM*,-21%
Nc1[nH]nc2ncc3cc4ccccc4nc3c12,35µM*,35µM*,26%,u,-21%
COCCn1nnnc1C(c1ccc(OC)cc1OC)N1CCN(c2ccccc2F)CC1 (configuration not stated),56µM*,10%,21%,u,-18%
CC(C)CC(=O)Nc1nnc2n1CCS2,u,x,12%[57 µM],-2%,-24%
Cc1ccc(CN=Cc2[nH]c3ccc(Br)c(Cl)c3c2O)cc1,28µM*,u,45µM*,u,50µM*
CC(C)(C)C(=O)NC(=S)N1CCc2ccccc21,20µM*,-27%,-22%[57 µM],u,-29%
O=c1c2ccccc2nc(-c2cccs2)n1-c1cccc2ccccc12,u,-12%,12%,-12%,-18%
CCCNC(=O)Cn1nc(C)c2c(C)n(-c3ccccc3)nc2c1=O,-10%[59 µM],x,0%,-5%,1%
COCCCn1c(=N)c(C(N)=S)cc2c(=O)n3cccc(C)c3nc21,x,x,1%,x,-30%
CC(C)OCCCN1C=C2C(=O)C(C)(OC(=O)C3CCCC3)C(=O)C=C2C=C1c1ccsc1 (configuration not stated),x,1%,x,x,x
Cc1cccc(NC(=O)C2CCCN(S(=O)(=O)c3cccc4nonc34)C2)c1C (configuration not stated),u,x,42%,15%,-12%
CCc1ccc(-c2nc3c(c(SCc4ccccc4F)n2)Cc2c(CO)cnc(C)c2O3)cc1,-6%[59 µM],x,9%,-16%,-30%
COCCCNCCCCOc1ccc(Br)cc1Cl,u,-16%,-50%,u,22µM*
CNc1oc(-c2ccccc2Cl)nc1P(=O)(c1ccccc1)c1ccccc1,-7%[59 µM],u,u,-32%,-28%
COc1cc2nc(SCC(=O)Nc3ccccc3C)n3nc(CCn4c(C)nc5ccccc54)nc3c2cc1OC,u,x,20%,x,u
c1ccc(N2CCN(CCCOc3ccc4c(c3)OCO4)CC2)cc1,20µM*,-16%,x,x,x
SMILES,G9a block,Sfp inh,HP1b binding inh,BAZ2B block,JMJD2A Tudor inh
O=c1c(O)c(-c2ccc(O)c(O)c2)oc2c(OC3OC(CO)C(O)C(O)C3O)c(O)cc(O)c12 (configuration not stated),-43%[2.33 µM],-59%,x,x,x
CCC(=O)OCC(=O)[C@@]1(OC(=O)CC)[C@@H](C)C[C@H]2[C@@H]3CCC4=CC(=O)C=C[C@]4(C)[C@@]3(F)[C@@H](O)C[C@@]21C,10%[59 µM],-4%,x,x,x
CCCCCCNC(=O)N[C@H](C(=O)NCCC[C@H]1CN2C(=NC[C@H]2C)N1CCC(c1ccccc1)c1ccccc1)C(C)O (some centres not stated),u,2.2µM*,x,20µM*,x
COc1ccc(-c2cc(C(F)(F)F)nc(NCc3ccccc3)n2)cc1,187%[59 µM],x,205%,175%,115%
COC(=O)C/C=C\[C@@H](C)[C@@H](/C=N\O[C@@H](C)CN1CCCc2nc(C)c(C)cc21)NS(=O)(=O)c1ccc(C)cc1,x,2%,x,x,x
COCCN=c1scc(-c2cccs2)n1/N=C(\C)c1ccco1,32µM*,-1%,u,10µM*,50µM*
O=C(COC(=O)c1ccccc1Nc1cccc(C(F)(F)F)c1)NCc1ccco1,28µM*,-5%,u,45µM*,56µM*
O=C(CNCCC1=CCCCC1)Nc1ccccc1N1CCCCC1,1.8µM*,u,u,50µM*,5.6µM*
CCN1/C(=N\N)c2cccc3cccc1c23,-169%[59 µM],35µM*,u,7.9µM*,7.9µM*
Cc1nc2sc3c(c2c(=O)o1)CCCC3,45µM*,40µM*,15%,-31%,-24%
CC(=O)N/N=C(\N)c1nonc1N,x,89µM*,28%,-5%,u
Cn1cc(S(=O)(=O)c2ccccc2)c(=O)c2cc(F)c(N3CCCC3)cc21,-1%[59 µM],x,6%,3%,-25%
Cn1c(=O)[nH]c(=O)c2c1nc(SCCN1CCCCC1)n2Cc1ccccc1,-7%[12.7 µM],16%,48%,0%,-1%
CCc1nnc(NS(=O)(=O)c2ccc(NC(=S)NC(=O)/C=C/c3ccc(F)cc3)cc2)s1,89µM*,11%,u,50µM*,56µM*
CC1CCN(c2ccc(-c3cccc(NS(=O)(=O)c4cccs4)c3)nn2)CC1,9%[59 µM],x,2%[57 µM],-14%,-33%
COC(=O)c1ccc(C2c3c(oc4ccc(Cl)cc4c3=O)C(=O)N2CCN2CCOCC2)cc1 (configuration not stated),20µM*,-29%,36%,-11%,-13%
CC(=O)N(c1ccc2ccccc2c1)C1SC(=O)N(c2cccc(C)c2)C1=O (configuration not stated),x,x,38%,x,-19%
COc1ccc2nc(N3CCN(C(=O)c4ccco4)CC3)sc2c1,-29%[59 µM],x,28%,-18%,-9%
Cc1ccc(C(=O)Nc2ccc(-n3c(C)nc4ccccc4c3=O)cc2)cc1[N+](=O)[O-],0%[59 µM],x,55%,14%,-28%
